Screening results: PubChem, several laboratories
CYP2C19 act: human CYP2C19 activators, primary screen, biochemical, luminescence; Cytochrome P450 2C19 (Homo sapiens), P33261; recombinant CYP2C19, luciferin-H EGE luminescence; stronger effect = higher value; 0 = fully inhibited enzyme, 1 = untreated enzyme; activation factor at 5 µM; 96,000 tested, under 10 active; AID 1025, 2008;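 active means activation factor of at least 2 at 5 µM in the primary screen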;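 further: 0 = wells with 2.5 mM tranylcypromine and 1 = vehicle-only wells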
Target sequence (P33261 whole entry, looked up): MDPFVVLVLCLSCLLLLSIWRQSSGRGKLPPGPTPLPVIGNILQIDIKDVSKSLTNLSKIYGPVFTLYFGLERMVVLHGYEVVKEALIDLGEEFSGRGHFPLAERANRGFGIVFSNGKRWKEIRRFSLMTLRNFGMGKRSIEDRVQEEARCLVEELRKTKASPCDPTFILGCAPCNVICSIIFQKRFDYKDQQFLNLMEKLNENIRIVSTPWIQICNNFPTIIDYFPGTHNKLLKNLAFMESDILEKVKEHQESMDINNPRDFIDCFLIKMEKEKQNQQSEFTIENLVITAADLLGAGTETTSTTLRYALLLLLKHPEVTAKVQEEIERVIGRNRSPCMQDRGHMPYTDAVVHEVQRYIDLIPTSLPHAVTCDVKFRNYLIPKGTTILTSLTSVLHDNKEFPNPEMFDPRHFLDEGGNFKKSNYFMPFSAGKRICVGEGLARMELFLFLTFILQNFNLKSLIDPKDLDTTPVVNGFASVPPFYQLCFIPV
CYP2C9 inhib: blockers of cytochrome P450 2C9 activity – biochemical, luminescence, ADME assay, primary screen; CYP2C9 Supersomes, luciferin-H conversion; AID 777, 2007; hit rate 20% among 96,000; P11712; inhibition, % at 5 µM;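 active means blocking of liver enzyme CYP2C9 beyond about 50% at 5 µM, limit read from the data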
CYP2C19 inhib: blockers of cytochrome P450 2C19 activity – biochemical, luminescence, ADME assay, primary screen; P33261; CYP2C19 Supersomes, luciferin-H EGE luminescence, 30 min; inhibition, % at 5 µM; hit rate 21% among 96,000; AID 778, 2007;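 active means CYP2C19 inhibition above a set limit at 5 µM in the primary screen, cut at about 50% in these data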;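 further: plate controls were negative control wells for no effect and 2.5 mM tranylcypromine positive control for full effect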
PostGolgi yeast: phenotypic screen on post-Golgi transport, primary screen; post-Golgi transport phenotypic cell assay; inhibition, % at 10 µM; hit rate 0.9% among 98,000; AID 739, 2007;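 further: yeast cells grown in 1536-well plates; yeast grown about 18 h at 30C before absorbance read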
PostGolgi ctrl: growth inhibition of yeast control strain, primary screen, counter-screen for post-Golgi transport modulator project. efflux-deficient yeast background strain, growth absorbance A615, 16 h. inhibition, % at 10 µM. hit rate 5% among 98,000
CYP2C9 act: human CYP2C9 activators, primary screen, biochemical, luminescence | activation factor at 5 µM | hit rate 1.4% among 96,000 | recombinant CYP2C9, luciferin-H conversion; stronger effect = higher value; factor 1 = untreated enzyme, 0 = blocked;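 active means activation factor of 2 or more for CYP2C9 at a 5 µM dose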;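 further: 0 = sulfaphenazole-blocked wells and 1 = vehicle-only wells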
Numbers without * were called inactive. These entries were drawn from the full list. Unless noted, no stated cut-off is given here; in the data, active means inhibition above about 30%; inactive means the rest.

SMILES	CYP2C19 act	CYP2C9 inhib	CYP2C19 inhib	PostGolgi yeast	PostGolgi ctrl	CYP2C9 act
O=C(Nc1ccc(F)cc1F)c1ccc(-n2cncn2)nc1	0	76*	100*	-4	-2	0.2
CCC(=O)NCCn1c(C)cc2ccccc21	0.7	5	30	-3	-1	0.9
CCOC(=O)C1CCCN(S(=O)(=O)c2cc(OCC(N)=O)c(C)cc2Cl)C1 (stereo not drawn)	0.1	-18	91*	-1	33*	1.2
CC1CC(C)CN(C(=O)COC(=O)CNS(=O)(=O)/C=C/c2ccccc2)C1 (stereo not drawn)	0.9	0	10	9	-3	1
Clc1ccc(CSc2nnc([C@@H]3CCCN3)o2)cc1Cl	0	35	100*	-8	2	0.6
O=S(=O)(Cc1ccccc1)c1cnc2ccccc2n1	0.1	-149	89*	9	17	2.5*
O=C1OCc2cc(NC(=O)C3CCCCC3)ccc21	0.8	19	22	-9	9	0.8
Cn1c(=O)n(CCc2ccccc2)c(=O)c2c1nc1n2CCN1Cc1ccco1	0.8	35	22	-3	11	0.6
CCc1cccc(NC(=O)Cc2cn(C)c3ccccc23)c1	0.6	-180	38	-1	26	2.8*
O=C(CCC1N=C2c3ccccc3N=C(SCc3ccc(F)cc3)N2C1=O)NCc1ccco1 (stereo not drawn)	0.7	65*	28	4	6	0.4
O=C(CN1CCCCC1)N1CCN(C(=O)CN2CCCCC2)CC1	1.2	-28	-18	-2	-2	1.3
Cc1ccc(N(C(=O)CNC(=O)c2ccco2)C(C(=O)NC2CCCC2)c2cccnc2)cc1C (stereo not drawn)	1	4	5	13	4	1
Fc1ccc(-c2nnc3ccc(N4CCCC4)nn23)cc1	1	28	-1	2	10	0.7
CCOc1ccc(-n2c(SCC)nc3c(c2=O)SCC3)cc1	1.1	-5	-9	-4	19	1.1
CSc1ccccc1NC(=O)COc1ccc(S(=O)(=O)N2CCCC2)cc1	0.9	80*	14	-4	1	0.2
O=C(Nc1cccnc1)c1ccc2snnc2c1	0.9	-9	8	-3	7	1.1
CC(C)CN(CC(C)C)c1nnc(NC(=O)Cn2c(=O)oc3ccccc32)s1	1	1	0	-3	-1	1
N#Cc1ccccc1Sc1ccccc1C(=O)OCC(=O)N1CCN(C(=O)c2ccco2)CC1	0.7	77*	25	-8	7	0.2
O=C(c1ccc(N2CCCC2=O)cc1)N1CCN(c2ccccc2)CC1	0.8	40	20	1	-5	0.6
Cc1cccc2cc(COC(=O)c3ccccn3)c(=O)[nH]c12	1	1	0	-7	7	1
Cc1noc(C)c1S(=O)(=O)N1CCC(C(=O)NCCc2ccc(S(N)(=O)=O)cc2)CC1	0.9	4	10	1	2	1
O=C1CSC(c2cn(-c3ccccc3)nc2-c2cccs2)N1CC1CCCO1 (stereo not drawn)	0.3	80*	73*	-14	20	0.2
O=C(NCc1cccc(Cl)c1)c1cnccn1	0.8	-4	23	1	7	1
Cc1c(NC(=O)c2ccc(F)c(S(=O)(=O)N3CCOCC3)c2)c(=O)n(-c2ccccc2)n1C	1.2	-10	-20	1	7	1.1
Cc1ccc(NCc2nnc(SCC(=O)c3ccc4c(c3)OCCO4)o2)c(C)c1	1	-4	-1	-7	-11	1
COc1ccc(C2C(C(=O)OCC(=O)Nc3ccc(C)cc3)CCC(=O)N2c2ccc(OC)cc2)cc1 (stereo not drawn)	0.2	74*	75*	-11	2	0.3
O=c1[nH]c2ccccc2nc1C(Cl)c1ccccc1 (stereo not drawn)	0.7	-12	27	-3	4	1.1
